Data from PubChem BioAssay (EPA / NIEHS).
Results filed as inconclusive are left out. Activity calls are given as the source filed them. How the source made its calls: active means hit-call score of the fitted dose curve at least 0.9, where 1 is the maximum; inconclusive means response in the unintended direction; inactive means score below 0.9.

Assay: ACEA_ER_80hr: ACEA Biosciences xCELLigence Real-Time Cell Analysis on Estrogen Receptor Agonism for Proliferation (AID 2282667)
Conditions: T47D proliferation, impedance (xCELLigence), 80 h
How it was run: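 Estrogen-driven proliferation is captured as electrode impedance in T47D cells 80 h after compound addition. Test articles ran at 8 concentrations, 1:4 dilutions from 100 uM final, in two replicate plates.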
In the case of CCOC(=O)CCCCCCCCC(=O)OCC, the outcome was “inactive”. In the case of C[C@H](CCC(=O)O)[C@H]1CC[C@H]2[C@@H]3CC[C@@H]4C[C@H](O)CC[C@]4(C)[C@H]3CC[C@]12C, the outcome was “inactive”. In the case of CCCCCCCCCC(=O)OCC, the outcome was “inactive”. In the case of O=C(O)c1ccco1, the outcome was “inactive”. In the case of C=CC(=O)OCC(CO)(COC(=O)C=C)COC(=O)C=C, the outcome was “inactive”. With CCCC1CCOC(C)S1 (configuration not stated) the outcome was “inactive”. With CC(C)(C)C1CCC(O)CC1 (configuration not stated) the outcome was “inactive”. With COc1ccc(C(C)=O)cc1 the AC50 was 26.7 nM (active). In the case of CCCCCCCCOC(=O)c1ccc(O)cc1, the AC50 was 521 nM (active). In the case of CCCCC(CC)COCCO (configuration not stated), the outcome was “inactive”. In the case of COc1ccc2[nH]cc(CCNC(C)=O)c2c1, the outcome was “inactive”. In the case of CC(=O)CCC=C(C)CCC=C(C)C, the outcome was “inactive”. In the case of CC(=O)c1ccc2ccccc2c1, the outcome was “inactive”. With CCCCCCCCCCCCOCCOS(=O)(=O)O the AC50 was 1980 nM (active). In the case of CCC(=O)OC(C)(C)C1CC=C(C)CC1 (configuration not stated), the outcome was “inactive”. For COc1cc(OC)c2ccc(=O)oc2c1, the outcome was “inactive”. With NC(=O)NC(N)=O the outcome was “inactive”. For [Cu+], the outcome was “inactive”. For CCC(C)C1CCCCC1=O (configuration not stated), the outcome was “inactive”. For CC(=O)OC(C)(C)C, the outcome was “inactive”. For CNC(=C[N+](=O)[O-])NCCSCc1ccc(CN(C)C)o1, the outcome was “inactive”. For CCCO, the outcome was “inactive”. For CCNC(=S)NCC, the outcome was “inactive”. With O=C(O)c1ccccc1O the outcome was “inactive”. For NC(=O)c1c(Cl)cccc1Cl, the AC50 was 168 nM (active). For COC(=O)c1ccc(C(=O)OC)cc1, the outcome was “inactive”. With CCCCCC#CC(=O)OC the outcome was “inactive”. For CC(C)N(c1ccccc1)C(C)C, the outcome was “inactive”. With CC(C)=CCCC(C)=CC(=O)O the outcome was “inactive”. In the case of C=C1CC/C=C(\C)CC[C@@H]2[C@@H]1CC2(C)C, the outcome was “inactive”. In the case of CC1=CC(=O)[C@H]2C[C@@H]1C2(C)C, the outcome was “inactive”. For O=c1cc(-c2ccc(O)cc2)oc2cc(O)cc(O)c12, the AC50 was 1330 nM (active). In the case of NCCN1CCNCC1, the AC50 was 10800 nM (active). For CC(=O)c1ccc(C)cc1, the outcome was “inactive”. With C=C(C)C(N)=O the outcome was “inactive”. With C/C=C(\C)C(=O)OC/C=C(\C)CCC=C(C)C the outcome was “inactive”. For CCc1cccc(O)c1, the outcome was “inactive”.
